The record followed here is PubChem BioAssay AID504332 (National Center for Advancing Translational Sciences (NCATS), 2011).

Molecules are shown by their SMILES. About 31,000 (8.9%) of roughly 350,000 compounds were called active. Not shown: some 15% with an inconclusive outcome. The entries come from a sample that favours actives as a whole. Unmarked numbers belong to inactive results. The call rests on the fitted dose curve; in most records, active means well fitted inhibition curve with a large enough effect; inconclusive means small, poorly fitted or top-dose-only effect; inactive means no such curve, though single readings can be large or run the other way.
On the % scale 0 is the no-effect control and ±100 the full control effect; potency means the concentration at half of the fitted maximal effect.

For the assay, the target named is Histone-lysine N-methyltransferase EHMT2 (Homo sapiens) (UniProt Q96KQ7). The assay is described as follows: qHTS Assay for Inhibitors of Histone Lysine Methyltransferase G9a. Further: nearly all actives have a fitted effect of over 75% in size. To be noted: G9a H3K9 monomethylation, AlphaScreen, 2 h; series mostly up to 59 µM; activity, negative = inhibition: at the top concentration. The method, boiled down: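 Enzyme 20 nM + cpd, 15 min RT; add b-H3K9 pep 500 nM / SAM 20 uM; 2 h RT; anti-H3K9me1 Ab 0.5 ug/mL + SA donor / anti-rabbit acceptor beads 20 ug/mL each, 10 min; AlphaScreen read.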
Histone-lysine N-methyltransferase EHMT2 (Homo sapiens), sequence (Q96KQ7 913-1193 limits assumed): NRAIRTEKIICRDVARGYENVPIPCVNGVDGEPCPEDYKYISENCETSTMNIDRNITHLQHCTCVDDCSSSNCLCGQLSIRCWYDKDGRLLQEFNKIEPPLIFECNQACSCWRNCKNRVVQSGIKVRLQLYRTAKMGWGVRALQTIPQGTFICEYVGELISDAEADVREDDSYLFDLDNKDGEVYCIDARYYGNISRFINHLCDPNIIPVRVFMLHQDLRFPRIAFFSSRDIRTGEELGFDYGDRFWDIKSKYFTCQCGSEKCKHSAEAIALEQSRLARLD
(In qHTS, concentration-response curves come from the screen itself.)
Turning to `CCOc1ccc(NC(=O)CCC(=O)N2CC(C)Oc3ccc(C)cc32)cc1` (stereo unspecified), the “activity, negative = inhibition” value is 2.04%.
The same measure, in the same setting: then `COc1ccccc1-n1c(CNC(=O)c2ccccc2)nnc1SCC(=O)Nc1nnc(C)s1`, with -4.37% [at 102 µM]; and `CCOC(=O)c1ccc2c(c1)N(Cc1cccc(OC)c1)C(=O)c1ccccc1S2(=O)=O`, with 8.77%; and `CCN1C(=O)C(=O)N(CC(=O)Nc2cc(C)ccc2C)C1=O`, with 1.01% [at 2.33 µM].
For `CCOc1ccc(-c2n[nH]c3c2C(c2ccccc2OC)N(c2ccc(Br)cc2)C3=O)cc1` (stereo unspecified), the “activity, negative = inhibition” value was 3.64%.
Still for that read-out and setting: then `O=c1ccc(S(=O)(=O)N2CCCC2)cn1Cc1nc(-c2ccccc2)no1`, with -6.5% [at 2.33 µM]; and `O=C(CSc1ncccn1)NCCc1ccccc1`, with 21.5%.
Regarding `O=C(CCC1CCCCC1)Nc1cc(C(F)(F)F)ccc1N1CCOCC1`, the “activity, negative = inhibition” value is 42.8% [at 102 µM].
The same measure, in the same setting: the value for `COc1ccc(OCc2cn3c(C)cc(C)nc3n2)cc1` was 2.35% [at 102 µM]; that for `COCC(C)NS(=O)(=O)c1ccc(N2CCCCS2(=O)=O)cc1` (stereo unspecified) was 7.99%.
Same read-out and setting: the value for `CC(C)c1nc2ccc(C(=O)O)cc2[nH]1` was 9.16% [at 102 µM].
In the case of `CC(C)(C)C(=O)N1CCC[C@@]1(CO)C(=O)O`, the Potency was 14.1 µM (active).
As to `Cc1ccc(CNS(=O)(=O)c2ccc(C(=O)N(C)C)s2)cc1`, the “activity, negative = inhibition” value is -2.84%.
Same read-out and setting: the value for `CCOC(=O)c1cccc(NS(=O)(=O)c2cc(-c3cnc(C)o3)ccc2OC)c1` was 3.04%.
On the same count and under the same terms, the value for `COCCCNC(=O)C1CC(=O)N(CCc2ccc(F)cc2)C1` (stereo unspecified) was 7.57% [at 102 µM]; that for `Cc1ccc(-c2noc(-c3nnn(-c4cccc(C(F)(F)F)c4)c3N)n2)cc1` was -6.96%.
As for `O=C(CSc1nc2ccc(Nc3nc(N4CCOCC4)nc(N4CCOCC4)n3)cc2s1)NCc1ccco1`, the “activity, negative = inhibition” value was 3.15%.
The same measure, in the same setting: then `COc1ccc(CNC(=O)/C(C#N)=C/c2cccc(OC)c2OC)cc1`, with 44% [at 0.501 µM].
For the compound `C=CCc1cccc(/C=N/NC(=O)COc2ccc(-n3cnnn3)cc2)c1O`, the “activity, negative = inhibition” value is -11.3% [at 102 µM].
As to `CCOC(=O)C1CCN(C(=O)Cc2c(C(=O)O)[nH]c3ccccc23)CC1`, the “activity, negative = inhibition” value is 16% [at 2.33 µM].
With `O=c1cc(CCl)nc2scc(-c3ccccc3)n12`, the Potency was 50.1 µM (active).
On the same count and under the same terms, the value for `S=c1[nH]nc(/C=C/c2ccccc2)o1` was 22.4 µM (active).
With `CCc1ccc2ncc(C(=O)c3ccccc3)c(N3CCOCC3)c2c1`, the Potency is 56.2 µM (active).
Turning to `COC(=O)c1cc(S(=O)(=O)N2CCN(c3cc(Cl)ccc3C)CC2)c[nH]1`, the “activity, negative = inhibition” value is -11.2%.
For the compound `CC(C)(C)C1C/C(=C/c2ccco2)C(=O)/C(=C/c2ccco2)C1` (stereo unspecified), the Potency is 39.8 µM (active).
With `CCN(CC)c1ccc([N+](=O)[O-])cc1C(=O)O`, the Potency was 50.1 µM (active).
Consider `CCN(CC(=O)Nc1cccc(S(N)(=O)=O)c1)Cc1nc2ccccc2c(=O)[nH]1`, for which the “activity, negative = inhibition” value was -46.9% [at 102 µM].
Regarding `CCCCC(CC(C)O)c1n[nH]c(=S)n1-c1ccccc1` (stereo unspecified), the Potency was 5.01 µM (active).
Consider `C=CCn1c2ccccc2c2nnc(SC(CC)C(=O)Nc3nc(C)c(C(=O)OCC)s3)nc21` (stereo unspecified), for which the “activity, negative = inhibition” value was 6.8% [at 102 µM].
Still for that read-out and setting: then `Cc1ccc(C)c(OCC(=O)NNC(=O)C2CCC2)c1`, with -2.65% [at 12.7 µM].
Regarding `CCn1c(=O)cc(OCC(=O)Nc2cc(Cl)c(OC)cc2OC)c2ccccc21`, the “activity, negative = inhibition” value was -14.6%.
The same measure, in the same setting: then `COc1ccc(C2C3=C(CCCC3=O)N(CC(=O)O)C3=C2C(=O)CCC3)cc1`, with -19% [at 102 µM]; and `O=C(CCNS(=O)(=O)c1ccccc1C(F)(F)F)Nc1ccncc1`, with -8.2% [at 12.7 µM].
In the case of `COc1cc(C(=O)NCc2cc3cc(Cl)ccc3n2C)cc(OC)c1OC`, the activity, negative = inhibition was -11.8% [at 102 µM].
On to `CCc1ccc(OCC(=O)N(Cc2ccccc2)C2CCS(=O)(=O)C2)cc1` (stereo unspecified), for which the activity, negative = inhibition was 21.1% [at 102 µM].
On the same count and under the same terms, the value for `COc1cc(CNC(=O)c2cc3n(n2)CCCN(Cc2cccc(F)c2)C3=O)cc(OC)c1OC` was 15.2%.
Still for that read-out and setting: the value for `CCN(C(=O)COC(=O)c1sccc1C)c1c(N)n(Cc2ccccc2)c(=O)[nH]c1=O` was 4.77% [at 0.501 µM]; that for `O=C(Nc1ccccc1N1CCOCC1)c1ccc(OCc2cscn2)cc1` was -2.78%.
For the compound `Cc1ccc(NC(=O)COC(=O)CNC(=O)c2ccc(Cl)cc2Cl)cc1S(=O)(=O)N1CCOCC1`, the Potency is 50.1 µM (active).
As to `CC(C)CC(N=C1NC(C)(C)Cc2ccccc21)C(=O)O` (stereo unspecified), the “activity, negative = inhibition” value is 12.6%.
Same read-out and setting: then `CN(C)c1ccnc2sc3c(=O)n(Cc4ccccc4)cnc3c12`, with 26.4% [at 0.501 µM]; and `C[C@@]12C(=O)N(c3cccc(Br)c3)C(=O)N1[C@H](c1ccc(Cl)cc1)[C@@H]1C(=O)N(C3CCCCC3)C(=O)[C@@H]12`, with -8.19% [at 102 µM]; and `COC(=O)c1ccc(CSc2ccc(S(=O)(=O)N3CCCCC3)cn2)cc1`, with -3.87% [at 12.7 µM].
`COc1cccc2sc(N(CCCN(C)C)C(=O)C(c3ccccc3)c3ccccc3)nc12`: the Potency is 6.31 µM (active).
Take `O=C(c1cc(-c2ccc(Cl)cc2)on1)N1CCN(c2ccccc2)CC1`: the “activity, negative = inhibition” value is -4.11%.
The same measure, in the same setting: the value for `O=C(NNC(=O)c1cccnc1)Nc1ccccc1` was -81.4% [at 2.33 µM].
